The inhibition is the relative decrease from the control value, in per cent.

The target in experiment [1] is T1, Inhibitor of nuclear factor kappa-B kinase subunit epsilon (Homo sapiens) (UniProt Q14164).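 Also: reported values are averaged percent inhibition figures against human IKKε.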
T1 sequence (whole entry): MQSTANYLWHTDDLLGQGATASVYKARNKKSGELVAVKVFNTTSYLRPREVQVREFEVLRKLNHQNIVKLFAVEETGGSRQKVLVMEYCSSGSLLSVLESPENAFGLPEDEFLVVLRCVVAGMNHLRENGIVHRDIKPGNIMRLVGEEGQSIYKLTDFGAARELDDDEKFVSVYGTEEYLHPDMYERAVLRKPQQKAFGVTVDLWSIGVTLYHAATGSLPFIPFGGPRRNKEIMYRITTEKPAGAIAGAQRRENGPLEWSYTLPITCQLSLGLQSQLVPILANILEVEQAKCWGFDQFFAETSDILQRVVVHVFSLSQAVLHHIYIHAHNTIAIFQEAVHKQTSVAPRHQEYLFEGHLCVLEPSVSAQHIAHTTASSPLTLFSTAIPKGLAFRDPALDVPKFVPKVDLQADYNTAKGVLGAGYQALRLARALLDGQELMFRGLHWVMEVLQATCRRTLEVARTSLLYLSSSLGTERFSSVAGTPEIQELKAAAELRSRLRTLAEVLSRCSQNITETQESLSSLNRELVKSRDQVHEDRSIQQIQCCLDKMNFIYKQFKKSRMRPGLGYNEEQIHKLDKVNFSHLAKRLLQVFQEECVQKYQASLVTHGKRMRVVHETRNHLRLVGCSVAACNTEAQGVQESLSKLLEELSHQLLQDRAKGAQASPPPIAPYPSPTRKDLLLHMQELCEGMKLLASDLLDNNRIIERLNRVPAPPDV
The conditions noted are these: at 1 µM.

The target of experiment [2] is T2, Serine/threonine-protein kinase Nek1 (Homo sapiens) (UniProt Q96PY6).
T2 sequence (whole entry): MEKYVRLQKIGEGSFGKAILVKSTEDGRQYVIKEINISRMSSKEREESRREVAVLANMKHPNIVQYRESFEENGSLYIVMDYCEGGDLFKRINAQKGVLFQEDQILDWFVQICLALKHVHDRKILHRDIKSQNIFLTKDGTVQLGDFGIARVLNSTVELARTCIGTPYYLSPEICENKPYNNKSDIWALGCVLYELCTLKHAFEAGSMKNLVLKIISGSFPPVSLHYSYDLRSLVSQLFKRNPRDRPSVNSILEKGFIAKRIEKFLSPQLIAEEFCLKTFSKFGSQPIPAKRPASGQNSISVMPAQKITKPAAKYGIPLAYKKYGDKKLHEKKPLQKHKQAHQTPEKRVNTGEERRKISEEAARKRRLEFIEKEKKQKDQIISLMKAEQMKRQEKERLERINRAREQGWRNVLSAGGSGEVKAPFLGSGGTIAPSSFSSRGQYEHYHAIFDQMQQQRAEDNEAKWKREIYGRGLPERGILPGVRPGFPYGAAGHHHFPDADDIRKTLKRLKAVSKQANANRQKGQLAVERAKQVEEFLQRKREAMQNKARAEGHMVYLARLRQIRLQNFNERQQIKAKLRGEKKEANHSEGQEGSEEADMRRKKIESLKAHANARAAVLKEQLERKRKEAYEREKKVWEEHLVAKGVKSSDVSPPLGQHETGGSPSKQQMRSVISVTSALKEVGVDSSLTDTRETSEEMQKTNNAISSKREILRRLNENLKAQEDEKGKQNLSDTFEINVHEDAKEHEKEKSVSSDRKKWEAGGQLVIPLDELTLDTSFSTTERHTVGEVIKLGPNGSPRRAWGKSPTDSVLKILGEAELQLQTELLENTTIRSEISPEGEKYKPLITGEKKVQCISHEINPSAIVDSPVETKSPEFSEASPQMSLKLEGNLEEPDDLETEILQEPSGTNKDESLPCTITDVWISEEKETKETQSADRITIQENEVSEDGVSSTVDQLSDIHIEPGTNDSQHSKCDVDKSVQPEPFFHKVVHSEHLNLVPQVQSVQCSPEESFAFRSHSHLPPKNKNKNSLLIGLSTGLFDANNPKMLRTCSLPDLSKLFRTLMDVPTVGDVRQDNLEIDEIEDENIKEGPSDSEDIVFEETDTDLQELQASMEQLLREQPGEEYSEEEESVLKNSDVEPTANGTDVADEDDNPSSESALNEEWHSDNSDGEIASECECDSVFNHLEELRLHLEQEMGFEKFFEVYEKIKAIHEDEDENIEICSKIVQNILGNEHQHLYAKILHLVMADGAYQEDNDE
The conditions noted are these: at 0.1 µM.

For experiment [3], the target named is T2, Serine/threonine-protein kinase Nek1 (Homo sapiens). The conditions noted are these: at 1 µM.
The target in experiment [4] is T3, Serine/threonine-protein kinase Nek2 (Homo sapiens) (UniProt P51955).
T3 sequence (whole entry): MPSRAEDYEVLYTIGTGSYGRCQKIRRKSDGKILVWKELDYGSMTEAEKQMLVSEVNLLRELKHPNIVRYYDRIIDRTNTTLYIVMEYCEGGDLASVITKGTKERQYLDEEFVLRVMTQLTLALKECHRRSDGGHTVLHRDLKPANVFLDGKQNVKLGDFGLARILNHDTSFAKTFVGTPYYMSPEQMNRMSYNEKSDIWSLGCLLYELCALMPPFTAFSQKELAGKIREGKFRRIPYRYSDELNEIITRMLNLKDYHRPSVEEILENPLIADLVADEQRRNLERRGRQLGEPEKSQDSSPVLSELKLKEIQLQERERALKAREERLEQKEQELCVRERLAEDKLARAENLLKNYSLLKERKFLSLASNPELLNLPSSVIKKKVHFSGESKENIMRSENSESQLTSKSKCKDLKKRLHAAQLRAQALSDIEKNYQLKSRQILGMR
The conditions noted are these: at 0.1 µM.

The target of experiment [5] is T3, Serine/threonine-protein kinase Nek2 (Homo sapiens). The conditions noted are these: at 1 µM.
The target of experiment [6] is Serine/threonine-protein kinase Nek6 (Homo sapiens) (UniProt Q9HC98). The conditions noted are these: at 0.1 µM.
Experiment [7] has the same target. The conditions noted are these: at 1 µM.
The target in experiment [8] is Serine/threonine-protein kinase Nek7 (Homo sapiens) (UniProt Q8TDX7). The conditions noted are these: at 0.1 µM.
Experiment [9] has the same target. The conditions noted are these: at 1 µM.
The target in experiment [10] is T4, Serine/threonine-protein kinase Nek9 (Homo sapiens) (UniProt Q8TD19).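 Also: reported value is the mean percent inhibition of NEK9.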
T4 sequence (whole entry): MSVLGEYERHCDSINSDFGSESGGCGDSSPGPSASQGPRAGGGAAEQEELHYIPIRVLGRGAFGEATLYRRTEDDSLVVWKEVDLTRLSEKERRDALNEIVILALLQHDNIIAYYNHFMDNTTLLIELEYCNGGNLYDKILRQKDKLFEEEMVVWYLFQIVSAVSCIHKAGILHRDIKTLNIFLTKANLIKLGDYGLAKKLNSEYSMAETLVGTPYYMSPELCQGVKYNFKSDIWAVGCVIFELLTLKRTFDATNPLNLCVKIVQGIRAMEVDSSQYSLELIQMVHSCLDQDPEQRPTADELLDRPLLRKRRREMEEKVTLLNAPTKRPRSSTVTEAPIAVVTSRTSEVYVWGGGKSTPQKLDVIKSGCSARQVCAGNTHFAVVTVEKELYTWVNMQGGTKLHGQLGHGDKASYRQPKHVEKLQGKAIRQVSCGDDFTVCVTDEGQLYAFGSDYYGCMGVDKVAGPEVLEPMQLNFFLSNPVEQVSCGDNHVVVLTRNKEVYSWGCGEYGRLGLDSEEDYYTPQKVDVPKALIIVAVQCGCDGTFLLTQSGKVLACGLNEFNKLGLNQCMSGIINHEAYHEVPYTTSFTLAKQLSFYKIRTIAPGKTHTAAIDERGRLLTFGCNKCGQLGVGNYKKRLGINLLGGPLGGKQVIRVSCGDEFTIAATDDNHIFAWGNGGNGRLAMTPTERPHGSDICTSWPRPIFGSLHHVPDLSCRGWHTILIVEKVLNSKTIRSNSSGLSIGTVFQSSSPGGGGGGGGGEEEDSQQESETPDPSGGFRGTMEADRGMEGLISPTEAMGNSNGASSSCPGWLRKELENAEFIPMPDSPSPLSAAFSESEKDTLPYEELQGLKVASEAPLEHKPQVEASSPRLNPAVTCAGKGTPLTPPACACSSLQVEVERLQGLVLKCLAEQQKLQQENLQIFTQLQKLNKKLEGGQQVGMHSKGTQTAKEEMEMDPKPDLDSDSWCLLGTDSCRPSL
The conditions noted are these: at 0.1 µM.

Sequence of Serine/threonine-protein kinase Nek6 (Homo sapiens) (Q9HC98 whole entry): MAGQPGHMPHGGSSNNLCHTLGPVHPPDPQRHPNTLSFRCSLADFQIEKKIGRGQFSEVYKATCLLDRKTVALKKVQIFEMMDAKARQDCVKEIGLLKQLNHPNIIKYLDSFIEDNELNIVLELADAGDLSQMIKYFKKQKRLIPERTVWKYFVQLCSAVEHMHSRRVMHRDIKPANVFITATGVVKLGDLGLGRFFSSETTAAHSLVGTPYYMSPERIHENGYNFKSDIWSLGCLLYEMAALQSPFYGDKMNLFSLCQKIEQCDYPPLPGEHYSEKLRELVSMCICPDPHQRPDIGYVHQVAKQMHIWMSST
Sequence of Serine/threonine-protein kinase Nek7 (Homo sapiens) (Q8TDX7 whole entry, looked up): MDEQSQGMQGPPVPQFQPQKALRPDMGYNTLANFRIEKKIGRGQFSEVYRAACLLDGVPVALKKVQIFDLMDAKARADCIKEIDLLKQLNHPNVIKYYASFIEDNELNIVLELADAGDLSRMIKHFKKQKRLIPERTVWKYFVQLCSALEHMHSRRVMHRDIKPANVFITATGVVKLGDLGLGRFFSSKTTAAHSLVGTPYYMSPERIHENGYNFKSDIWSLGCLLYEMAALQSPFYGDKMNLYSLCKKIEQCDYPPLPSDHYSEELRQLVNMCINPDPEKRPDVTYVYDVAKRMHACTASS

For the compound `CCc1cccc(NC(=O)Nc2ccc(Oc3ccc4nc(NC(=O)OC)[nH]c4c3)cc2)c1`, the inhibition in [1] was determined as 3.32%; in experiment [2] it was 0.6%; in [3], 1.24%; in experiment [4], 1.78%; in experiment [5], 1.1%; in experiment [6], 0.58%. The inhibition in experiment [7] was 3.24%; in experiment [8], -1.37%; in experiment [9], -2.89%; in [10], 3.74%.
Take `COc1cc2ncn(-c3cc(O[C@H](C)c4ccccc4Cl)c(C(N)=O)s3)c2cc1OC`: the inhibition in experiment [1] was determined as 6.91%; in experiment [2], 29.8%; in experiment [3] it was 67.8%; in experiment [4], 12.1%; in experiment [5] it was 48.8%; in experiment [6], 2.67%. Besides, the inhibition stood at 4.93% in experiment [7], 3.58% in experiment [8], 4.26% in experiment [9] and 62% in [10].
On to `Nc1nc(-c2ccccn2)c(-c2ccc3ncccc3n2)s1`, for which the inhibition in [1] stood at 5.46%; in experiment [2], 2.32%; in experiment [3] it was 4.91%; in experiment [4], 3.61%; in experiment [5] it was 2.7%; in experiment [6], 3.95%. For the same compound, the inhibition in experiment [7] amounted to 1.16%; in experiment [8], 3.03%; in [9] it was 2.77%; in experiment [10] it was 6.33%.
In the case of `COc1cc(C=NNc2ncnc3c2cnn3-c2ccccc2)ccc1O`, the inhibition in experiment [1] was determined as 8.67%; in experiment [2], 3.59%; in experiment [3], 15.8%; in [4] it was 2.6%; in experiment [5] it was 3.58%; in experiment [6] it was 1.23%. For the same compound, the inhibition in experiment [7] was -0.37%; in experiment [8], 3.01%; in experiment [9], 5.26%; in experiment [10], 3.36%.
Consider `CCn1c(-c2nonc2N)nc2c(N3CCCC3)nccc21`, for which the inhibition in experiment [1] was -2.89%; in experiment [2] it was -0.04%; in experiment [3], 0.27%; in experiment [4], -0.88%; in [5], -0.91%; in experiment [6], 0.88%. In addition, the inhibition in experiment [7] was -1.63%; in experiment [8], 2.1%; in [9], -1.35%; in [10] it was 2.28%.
As to `Cn1cc(C=C2C(=O)Nc3cccnc32)c2ccccc21`, the inhibition in [2] was 2.09%; in experiment [3], 1.05%; in [4] it was 2.65%; in experiment [5], 2.9%; in experiment [6], 3.82%; in experiment [7] it was -1.86%. The inhibition in [8] amounted to 3.8%; in [9], 4.49%; in [10], 2.88%.
Turning to `N#Cc1c(NC(=O)c2cccc3ccccc23)sc2c1CCCC2`, the inhibition in experiment [1] was 1.87%; in experiment [2], 1.19%; in [3], 1.42%; in experiment [4], 3.93%; in experiment [5] it was 4.37%; in [6], 3.32%. Besides, the inhibition came out at 1.3% in [7], 5.78% in [8], 3.68% in experiment [9] and 5.96% in experiment [10].
In the case of `CN(C)c1cc2c(Nc3ccc4nc(Cc5ccccc5)[nH]c4c3)ncnc2cn1`, the inhibition was 16.6% in experiment [1]; 2.45% in [2]; 3.05% in [3]; 6.53% in experiment [4]; 8.34% in experiment [5]; 3.19% in experiment [6]. In addition, the inhibition in experiment [7] is -0.04%; in [8] it was 6.44%; in experiment [9] it was 4.66%; in [10] it was 14.3%.
As for `CNC(=O)c1cncc(/C=C/c2c(Cl)cccc2Cl)c1`, the inhibition in experiment [1] was 6.17%; in [2], 2.78%; in experiment [3] it was 1.83%; in [4], 4.53%; in [5], 3.38%; in experiment [6], 1.11%. Also, the inhibition in experiment [7] came out at 4.76%; in [8], 4.23%; in [9], 9.84%; in experiment [10], 5.43%.

The record behind these values is ChEMBL document CHEMBL1961873, “Compounds: GSK PKIS; Assays: Nanosyn kinase panel” (2012).
